Test results as given in PubChem BioAssay (NCI).
About 79,000 compounds went through this panel and 15% of them were active in at least one assay; those are over-represented in the sample as a whole. Values without a mark were called inactive. Activity calls are given as the source filed them. Rule as the data show it: active = growth inhibition above about 70%; inactive = the rest.

Tests used:
[1] = NCI Yeast Anticancer Drug Screen. Data for the rad50 strain (AID 155);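 also: 0% = growth of vehicle-only cultures of the same strain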; settings: S. cerevisiae rad50 strain growth inhibition, stronger effect = higher value
Method in brief: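 Relative growth inhibition (compound vs vehicle) was measured in yeast with a defined repair-gene alteration.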

[2] = NCI Yeast Anticancer Drug Screen. Data for the mec2-1 strain (AID 157); settings: S. cerevisiae mec2-1 strain, stronger effect = higher value
Method in brief: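 Readout is yeast growth inhibition, normalised to vehicle-treated controls, in the mec2-1 strain exposed to compound.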

[3] = NCI Yeast Anticancer Drug Screen. Data for the sgs1 mgt1 strain (AID 161);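 also: 0% = growth of cultures given vehicle only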; settings: S. cerevisiae sgs1 mgt1 strain, stronger effect = higher value
Method in brief: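 Yeast cells carrying a defined DNA-repair defect were exposed to test compounds. Growth inhibition was measured relative to vehicle-treated controls.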

[4] = NCI Yeast Anticancer Drug Screen. Data for the cln2 rad14 strain (AID 165);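 also: 0% = growth equal to vehicle treated cultures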; settings: S. cerevisiae cln2 rad14 strain, stronger effect = higher value
Method in brief: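 Relative to vehicle controls, growth inhibition of compound-treated cln2 rad14 yeast was recorded.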

[5] = NCI Yeast Anticancer Drug Screen. Data for the bub3 strain (AID 167); settings: S. cerevisiae bub3 mutant strain, stronger effect = higher value
Method in brief: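 Screening used yeast with an engineered genetic alteration affecting cell cycle control. Compound-exposed cultures were compared with vehicle cultures, and reduced growth was taken as inhibition.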

[6] = NCI Yeast Anticancer Drug Screen. Data for the mlh1 rad18 strain (AID 175); settings: S. cerevisiae mlh1 rad18 strain growth inhibition, stronger effect = higher value
Method in brief: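 Test agents were incubated with a yeast strain of defined genotype (DNA damage repair defect). Inhibition of growth was derived by comparison with vehicle-exposed cultures.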

[7] = at 5.0 µM (retest, dose inferred, filed as 0.5)
[8] = at 50.0 µM (retest, dose inferred, filed as 5.0)

SMILES | growth inhibition [1, 7] | growth inhibition [1, 8] | growth inhibition ([1]; at 50.0 µM) | growth inhibition [2, 7] | growth inhibition [2, 8] | growth inhibition ([2]; at 50.0 µM) | growth inhibition [3, 7] | growth inhibition [3, 8] | growth inhibition ([3]; at 50.0 µM) | growth inhibition [4, 7] | growth inhibition [4, 8] | growth inhibition ([4]; at 50.0 µM) | growth inhibition [5, 7] | growth inhibition [5, 8] | growth inhibition ([5]; at 50.0 µM) | growth inhibition [6, 7] | growth inhibition [6, 8] | growth inhibition ([6]; at 50.0 µM)
CCCCCCCC/C=C\CCCCCCCC(=O)O (tested in a mixture with another compound) | 4% | 97% (active) | 96.2% (active) | -1% | 100% (active) | 99.3% (active) | 3% | 98% (active) | 89.7% (active) | 2% | 96% (active) | -53.9% | -2% | 99% (active) | 95.3% (active) | 0% | 96% (active) | 97.1% (active)
Nc1nc(-c2ccc(Cl)cc2)c(N=Nc2ccc(Br)cc2)s1 | 1% | 93% (active) | 97.5% (active) | -20% | 96% (active) | 98% (active) | 3% | 94% (active) | 98.3% (active) | -11% | 89% (active) | 95.4% (active) | -17% | 91% (active) | 96.5% (active) | 11% | 97% (active) | 98.5% (active)
O=C(O)c1cccc(S(=O)(=O)NN2C(=O)CSC2c2c(O)ccc3ccccc23)c1 (stereo not given) | -11% | 50% | 61.9% | 0% | 50% | 61% | 2% | 80% (active) | 91.7% (active) | -4% | 57% | 36.9% | 6% | 86% (active) | 83.5% (active) | -15% | 82% (active) | 95.2% (active)
CCCCCCCCCCCCCCCc1ncc(C)[nH]1 | 69% | 69% | 99.1% (active) | 72% (active) | 99% (active) | 99.4% (active) | 91% (active) | 99% (active) | 99.4% (active) | 28% | 98% (active) | 97.4% (active) | 75% (active) | 99% (active) | 99.5% (active) | 50% | 99% (active) | 99% (active)
C=C1C(=O)OC(CCCCCCCCCCCCC)C1C(=O)O (stereo not given) | 69% | 89% (active) | 84% (active) | 93% (active) | 89% (active) | 89.5% (active) | 71% (active) | 84% (active) | 76.3% (active) | 63% | 85% (active) | 85% (active) | 86% (active) | 90% (active) | 86.5% (active) | 86% (active) | 89% (active) | 80.8% (active)
CC(C)(C)NCc1cc(C(C)(C)C)cc(-c2ccc(Cl)cc2)c1O | 26% | 92% (active) | 84.8% (active) | 13% | 91% (active) | 88.4% (active) | 7% | 88% (active) | 86.5% (active) | 44% | 55% | 76.8% (active) | 12% | 91% (active) | 83.9% (active) | 25% | 93% (active) | 84.6% (active)
CC(C)(C)C(=O)OC12/C(=N/O)CCCCCC1c1ccccc12 (stereo not given) | -17% | 88% (active) | 81.8% (active) | 6% | 92% (active) | 86% (active) | -12% | 89% (active) | 81.2% (active) | 31% | 96% (active) | 85.3% (active) | -9% | 93% (active) | 84.2% (active) | 14% | 92% (active) | 80.5% (active)
Cc1c(N)nc(C(CC(N)=O)NCC(N)C(N)=O)nc1C(=O)NC(C(=O)NC(C)C(O)C(C)C(=O)NC(C(=O)NCCc1nc(-c2nc(C(=O)NCCCNCCCc3ccccn3)cs2)cs1)C(C)O)C(OC1OC(CO)C(O)C(O)C1OC1OC(CO)C(O)C(OC(N)=O)C1O)c1cnc[nH]1 (stereo not given) | 98% (active) | 99% (active) | 92.6% (active) | 97% (active) | 99% (active) | 93.4% (active) | 98% (active) | 99% (active) | 93.7% (active) | 90% (active) | 98% (active) | 90.3% (active) | 97% (active) | 98% (active) | 93.3% (active) | 98% (active) | 99% (active) | 92% (active)
Cc1c[nH]c(=O)n(CC(=O)C2CCC3C4CCC5=CC(=O)CCC5(C)C4CCC23C)c1=O (stereo not given) | 11% | 30% | 48.2% | 0% | -11% | 43.6% | -1% | 26% | 47.4% | -1% | 4% | 46.6% | 0% | 17% | 41.1% | 1% | 20% | 43.3%
c1ccc(OCC2c3ccccc3Nc3ccccc32)cc1 | 98% (active) | 97% (active) | 71.9% (active) | 99% (active) | 98% (active) | 28.6% | 99% (active) | 97% (active) | 26.9% | 99% (active) | 96% (active) | -51.8% | 92% (active) | 97% (active) | -0.2% | 99% (active) | 95% (active) | 67.2%
